SMILES strings stand for the structures. Results filed as inconclusive are left out. The source made the active and inactive calls. How the source made its calls: active means hit-call score of the fitted dose curve at least 0.9, where 1 is the maximum; inconclusive means response in the unintended direction; inactive means score below 0.9.

Data on two molecules can be found in PubChem BioAssay AID2283125 (EPA ToxCast).

In the assay the target is Tyrosine-protein kinase ABL1 (Homo sapiens) (UniProt P00519). The experiment in a line: NVS_ENZ_hAbl: NovaScreen (NVS) Enzymatic Assay for human ABL proto-oncogene 1, non-receptor tyrosine kinase. On the procedure: NVS_ENZ_hAbl is a biochemical, single-readout assay that uses extracted gene-proteins in a cell-free assay. Measurements were taken 1 hour after chemical dosing in a 96-well plate.NVS_ENZ_hAbl is one of one assay component(s) measured or calculated from the NVS_ENZ_hAbl assay. It is designed to make measurements of enzyme activity, a form of enzyme reporter, as detected with fluorescence intensity signals by Fluorescence and electrophoretic mobility shift technology.Data from the assay component NVS_ENZ_hAbl was analyzed into 1 assay endpoint. This assay endpoint, NVS_ENZ_hAbl, was analyzed in the positive analysis fitting direction relative to DMSO as the negative control and baseline of activity. Using a type of enzyme reporter, loss-of-signal activity can be used to understand changes in the enzymatic activity as they relate to the gene ABL1. Furthermore, this assay endpoint can be referred to as a primary readout, because this assay has produced multiple assay endpoints where this one serves a enzymatic activity function. To generalize the intended target to other relatable targets, this assay endpoint is annotated to the kinase intended target family, where the subfamily is non-receptor tyrosine kinase. […]
Tyrosine-protein kinase ABL1 (Homo sapiens), sequence (P00519 whole entry, looked up): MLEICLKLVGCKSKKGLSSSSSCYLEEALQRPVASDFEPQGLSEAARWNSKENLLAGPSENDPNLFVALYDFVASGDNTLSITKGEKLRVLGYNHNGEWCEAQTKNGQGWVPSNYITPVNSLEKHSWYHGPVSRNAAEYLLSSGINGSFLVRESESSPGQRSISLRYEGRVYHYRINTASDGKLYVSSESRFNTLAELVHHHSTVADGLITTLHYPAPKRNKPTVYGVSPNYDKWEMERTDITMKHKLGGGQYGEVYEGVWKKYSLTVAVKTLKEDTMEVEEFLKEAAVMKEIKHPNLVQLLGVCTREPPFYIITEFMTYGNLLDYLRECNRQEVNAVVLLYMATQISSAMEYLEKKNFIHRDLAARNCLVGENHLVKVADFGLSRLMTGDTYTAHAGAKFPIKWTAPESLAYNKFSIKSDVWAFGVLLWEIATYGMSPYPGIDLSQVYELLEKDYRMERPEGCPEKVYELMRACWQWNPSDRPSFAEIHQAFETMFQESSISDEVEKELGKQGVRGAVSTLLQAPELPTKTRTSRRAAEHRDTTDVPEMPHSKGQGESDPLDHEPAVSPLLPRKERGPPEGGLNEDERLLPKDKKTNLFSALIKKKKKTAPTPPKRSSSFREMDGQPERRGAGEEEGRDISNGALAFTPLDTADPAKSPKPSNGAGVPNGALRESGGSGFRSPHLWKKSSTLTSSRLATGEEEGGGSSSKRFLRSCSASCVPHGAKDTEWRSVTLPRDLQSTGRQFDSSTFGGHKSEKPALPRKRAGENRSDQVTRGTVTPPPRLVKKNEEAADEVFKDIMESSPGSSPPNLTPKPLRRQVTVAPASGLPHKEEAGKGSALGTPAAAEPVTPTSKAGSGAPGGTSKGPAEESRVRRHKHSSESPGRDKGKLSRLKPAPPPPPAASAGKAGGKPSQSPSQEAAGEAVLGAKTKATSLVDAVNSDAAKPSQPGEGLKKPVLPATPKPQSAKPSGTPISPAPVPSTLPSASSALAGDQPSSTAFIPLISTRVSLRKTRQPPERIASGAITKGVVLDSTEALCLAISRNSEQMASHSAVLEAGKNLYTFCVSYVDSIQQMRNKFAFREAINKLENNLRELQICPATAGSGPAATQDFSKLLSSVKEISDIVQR

With `O=C(Nc1ccc([N+](=O)[O-])cc1Cl)c1cc(Cl)ccc1O`, the molecule was classed as inactive.

With `c1ccc2[nH]c(-c3cscn3)nc2c1`, the molecule was classed as inactive.
